# In all, about 420,000 compounds went through this assay and about 50,000 (12%) were called active. A call without a number means that no potency is given here. Roughly 26% stayed inconclusive and do not appear here. Calls follow the shape of the dose curve; as a rule, active = well fitted inhibition curve with a large enough effect; inconclusive = small, poorly fitted or top-dose-only effect; inactive = flat fitted curve, though single readings scatter. Many of the other results were omitted from the sample, so actives are more common in it than they were.
# Assay: qHTS for Inhibitors of human tyrosyl-DNA phosphodiesterase 1 (TDP1): qHTS in cells in presence of CPT; also: nearly all actives have a fitted effect of over 55% in size
# Settings: chicken DT40 Tdp1-/-;hTDP1 cells + 20 nM CPT, ATP luminescence, 48 h; series mostly up to 46.2 µM
# Procedure, shortened: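 Cell growth measured by CellTiter-Glo luminescence after a minimum 48 h, 37 C compound exposure with 20 nM CPT in Tdp1-knockout DT40 cells stably expressing hTDP1, seeded 400/well; qHTS titration format.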
# Potency is read from the fitted curve at half-maximal effect.
row,SMILES,Potency
1,Cc1nc(N2CCN(c3ccccn3)CC2)c2c(C)c(C(=O)Nc3ccc(F)c(Cl)c3)sc2n1,16.4 µM (active)
2,COc1ccccc1NC(=O)CSc1nnc(CNC(=O)c2ccccc2F)o1,inactive
3,CC(=O)N1C[C@@H](CO)[C@@H](N(C)C(=O)c2ccco2)C[C@H]1c1ccccc1,inactive
4,COc1ccc(/C(=N\O)c2nccc3cc(OC)c(OC)cc23)cc1OC,inactive
5,CC1CN(/C=C/C(=O)C(F)(F)F)CC(C)O1 (stereo not drawn),inactive
6,N#Cc1cc([N+](=O)[O-])ccc1NCC1CCCO1 (stereo not drawn),inactive
7,COCc1c(C(=O)N/N=C\c2cccnc2)nnn1-c1nonc1N,inactive
8,Cc1ccc(N(CC(=O)NCc2ccc(Cl)cc2)S(=O)(=O)N(C)C)cc1,inactive
9,O=S(=O)(NCCc1csc(-c2ccccc2)n1)c1cccnc1,inactive
10,COc1ccccc1OCCn1c(SCC(N)=O)nc2ccccc21,inactive
11,O=c1c(CCc2ccccc2)nc2cncnc2n1C1CC1,inactive
12,Cc1cccc(C)c1NC(=O)CNC(=O)C1CCCC1,inactive
13,COc1ccc(CNC(=O)Cn2nnc(-c3ccc(S(C)(=O)=O)cc3)n2)cc1,inactive
14,CC(=O)c1ccccc1NC(=O)C1CC(=O)N(c2ccc3c(c2)OCCO3)C1 (stereo not drawn),inactive
15,CCn1ccnc1CN(C)Cc1nc(-c2ccc3c(c2)OCO3)no1,inactive
16,COc1ccc(S(=O)(=O)N2CCOC2CNC(=O)C(=O)NCc2ccc(F)cc2)cc1 (stereo not drawn),inactive
17,Cc1ccc(NC(=O)Cn2cnc3nc4c(cc3c2=O)CCCC4)cc1Cl,inactive
18,CCn1cc(C(=O)N2CCN(c3cc(Cl)ccc3C)CC2)c(=O)c2cc(S(=O)(=O)N3CCCC3)ccc21,23.1 µM (active)
19,Cc1cc(C)n(CCNCc2c(C(=O)N3C[C@@H](C)O[C@@H](C)C3)nc3ccc(Cl)cn23)n1,inactive
20,COc1ccc2cc(C(=O)NCC3CCCO3)[nH]c2c1 (stereo not drawn),inactive

row,SMILES,Potency
1,O=Cc1c(NCCCN2CCCC2=O)c2ccccc2[nH]c1=O,inactive
2,CCCC(C)NC(=O)C1CCN(C(=O)C2CC(=O)N(c3ccc(C)cc3)C2)CC1 (stereo not drawn),inactive
3,O=C(Nc1nnc(S(=O)(=O)N2CCOCC2)s1)c1cccc(Br)c1,inactive
4,O=C(NCC(=O)N(CC1CCCO1)C(C(=O)NC1CCCCC1)c1ccccc1)c1ccco1 (stereo not drawn),inactive
5,O=C(CN1CCCSc2ccccc21)N1CCN(S(=O)(=O)c2cccc(F)c2)CC1,16.4 µM (active)
6,CC(C)(C)NC(=O)CN1CCC(NC(=O)C23CC4CC(CC(C4)C2)C3)CC1,inactive
7,O=[N+]([O-])c1cc(S(=O)(=O)Nc2cccc(Cl)c2)ccc1N=Nc1c(O)[nH]c2ccccc12,20.6 µM (active)
8,O=C(CN(C(=O)c1csnn1)c1ccc(Br)cc1)NC1CCCC1,inactive
9,COc1ccccc1CNC(=O)C(Cc1ccccc1)NS(=O)(=O)c1ccc2c(c1)oc(=O)n2C (stereo not drawn),20.6 µM (active)
10,CSCCC(NS(=O)(=O)c1ccc(C)cc1)C(=O)N1CCCC1 (stereo not drawn),inactive
11,CC(=O)Oc1ccc2c(c1)C(=O)c1ccccc1C2=O,inactive
12,CC(C)n1c(-c2ccncc2)n[nH]c1=S,inactive
13,O=C(CNC(=O)OCc1ccccc1)NC1CCCCNC1=O (stereo not drawn),inactive
14,COc1cccc(CNC(=O)C2CCCN(S(=O)(=O)N3CC(C)CC(C)C3)C2)c1 (stereo not drawn),inactive
15,O=C(COc1ccccc1[N+](=O)[O-])N/N=C/c1ccc[nH]1,inactive
16,COc1ccccc1C1C(C(N)=O)=C(C)Nc2nc(CCCO)nn21 (stereo not drawn),inactive
17,Cc1cc(NCc2ccco2)n2c(nc3ccccc32)c1C#N,inactive
18,COc1cccc2c1CCC(NC(C)=O)C2=O (stereo not drawn),inactive
19,CC(=O)Nc1cccc(C(=O)Nc2nc(C)cs2)c1,inactive
20,COc1ccc(-c2noc(-c3ccc(N4CCN(c5ccccc5)CC4)c([N+](=O)[O-])c3)n2)cc1OC,23.1 µM (active)

row,SMILES,Potency
1,CCOC(=O)N1CCC(=NNC(N)=O)CC1,inactive
2,Cc1ccc(NC(=O)CN(C)C(=O)c2ccc(Cl)c(S(=O)(=O)NCc3ccco3)c2)cc1,inactive
3,Cc1ccc(CNC(=O)CCN2C(=O)[C@@H]3Cc4ccccc4CN3C2=O)cc1,inactive
4,CCOC(=O)c1c(NC(=O)CSc2nnc(C)c(=O)[nH]2)sc2c1CCC2,inactive
5,CCCCCCCNC(=O)C1(CC2CC(c3cccc(Br)c3)=NO2)CCN(C(=O)c2cc(OCC)c(OCC)c(OCC)c2)CC1 (stereo not drawn),23.1 µM (active)
6,Cc1cc(O)c(C2(O)C(=O)Nc3ccccc32)cc1C (stereo not drawn),inactive
7,COc1ccc(-c2c3c(=O)n(C)c(=O)n(C)c3cn2-c2cccc(OC)c2)cc1,29.1 µM (active)
8,OCCCNc1nccc(-c2cc(Nc3cccc(Cl)c3)ncn2)n1,1.16 µM (active)
9,S=c1[nH]nc(-c2ccncc2)n1/N=C/c1ccccc1Cl,inactive
10,CCC/C(C)=N\Nc1nc2c(c(=O)n(C)c(=O)n2C)n1C,18.4 µM (active)
11,CNC(=O)c1ccc(NC(=O)c2cccc(C(F)(F)F)c2)cc1,inactive
12,Cc1cc(C)cc(NS(=O)(=O)c2ccc(F)cc2)c1,inactive
13,N#C/C(=C\c1ccc(O)c(O)c1)C(=O)NCc1ccccc1,29.9 µM (active)
14,COC(=O)c1sc(C(F)(F)F)c(-c2ccccc2)c1S(=O)(=O)N(C)C,inactive
15,CC(=O)Nc1nonc1-c1nc2ccccc2n1Cc1ccccn1,inactive
16,O=C1CC(Sc2ncn[nH]2)C(=O)N1c1ccccc1 (stereo not drawn),8.2 µM (active)
17,COc1ccc2c(c1)c1nc3n(c(=O)c1n2CC(=O)Nc1ccccc1)CCS3,inactive
18,CC(=O)Nc1ccc(NC(=O)COC(=O)C2CCC(C(C)(C)C)CC2)cc1 (stereo not drawn),inactive

# Reference: PubChem BioAssay AID686979 (National Center for Advancing Translational Sciences (NCATS), 2013)
